Source: PubChem (several laboratories)
The list is not random: actives were taken first. Their share in the collection is about 4%.
Mdm2 MdmX PPI: human Mdm2/MdmX binding inhibition; AID 485346; O15151+Q00987; inhibition, % at 8 µM; SaOS-2 split-luciferase Mdm2/MdmX complementation, luminescence; 330,000 tested, 3% active;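 active means inhibition of at least 50% at 8 µM in the primary screen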
Gli-Sufu block: Gli-Sufu pathway antagonism | Sufu-KO-LIGHT fibroblasts, Gli luciferase reporter luminescence | inhibition, % at 5 µM | 340,000 tested, 0.74% active | AID 588413;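 active means inhibition above about 55%, limit read from the data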
697 NFkB inh: lowers PMA/ionomycin-induced NF-kB signal in 697 B cells; inhibition, % at 4 µM; 697 B-cell NF-kB luciferase reporter, 16 h; 330,000 tested, 0.33% active; in the data active means inhibition above about 35%
Jurkat NFkB inh: inhibitors of the PMA/ionomycin-induced NF-kB reporter in Jurkat cells | 330,000 tested, 0.53% active | inhibition, % at 4 µM | PMA/ionomycin-induced NF-kB luciferase reporter, luminescence; in the data active means inhibition above about 50%
Beta cell apopt: beta cell apoptosis inhibition; INS-1E cytokine-induced death, ATP luminescence, 48 h; percent of positive-control rescue, neutral wells zero; 300,000 tested, 0.8% active; protection from apoptosis, % (concentration not given with the values); AID 435005;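 active means Every replicate reaches about 75%, or at least half do and their mean reaches it too, limit read from the data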;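 further: higher means more ATP so stronger rescue from cytokine killing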
Mdm2 MdmX conf: human Mdm2/MdmX binding inhibition, confirmed; AID 489028; luminescent assay; shares compounds with Mdm2 MdmX PPI; inhibition, % at 8 µM; 10,000 tested, 55% active; in the data active means inhibition above about 40%
Full FLuc ctr: counter-screen for Mdm2/MdmX inhibitors: full-length luciferase. shares compounds with Mdm2 MdmX PPI. SaOS-2 full-length luciferase counterscreen, luminescence. inhibition, % at 8 µM. 6,200 tested, 77% active;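 active means mean inhibition at 8 µM reaching about 37%, which flags the compound as non-specific, limit read from the data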;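 further: p53-null SaOS-2 cells with luciferase driven by a doxycycline-inducible promoter; compound on cells about two nights before reading with doxycycline added after day one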
Of the large screens only hits and unclear results are named; the others gave an inactive call (follow-up assays come after a bar, where shown).

CCC(C)Nc1nc(-c2ccccn2)nc2ccccc12 (centres undefined)	Mdm2 MdmX PPI 82, Beta cell apopt 90 | Mdm2 MdmX conf 58 | Full FLuc ctr inactive
Cc1ccc(-n2nnnc2SCC(=O)c2c(N)n(C3CC3)c(=O)[nH]c2=O)cc1C	none
COc1ccccc1-c1cn[nH]c1-c1ccc(OCc2ccccc2)cc1O	none
CCN1CCN(Cc2ccc(NC(=O)c3ccc(C)c(NC(=O)c4c[nH]c5cc(C(F)(F)F)ccc5c4=O)c3)cc2C(F)(F)F)CC1	Mdm2 MdmX PPI 100, Beta cell apopt 99 | Mdm2 MdmX conf 100 | Full FLuc ctr 52
O=C(O)c1ccc(CNCc2ccccc2F)cc1	none
Cc1ccc(-c2cc(NC(=O)CCl)n(-c3ccccc3)n2)cc1	Mdm2 MdmX PPI 92.4 | Mdm2 MdmX conf inactive
CC(=O)Oc1ccccc1C1=NN(C(=O)/C=C/c2ccccc2)C(c2ccccc2)C1 (centres undefined)	Mdm2 MdmX PPI 51 | Mdm2 MdmX conf inactive
N/C(CCS(=O)(=O)c1ccc(Cl)cc1)=N\OC(=O)c1ccccc1C(F)(F)F	Mdm2 MdmX PPI 94 (no result: Beta cell apopt) | Mdm2 MdmX conf 93 | Full FLuc ctr inactive
CCN1CCN(Cc2ccc(NC(=O)c3ccc(C)c(/C=C/c4cnc(Nc5cc(N6CCNCC6)nc(C)n5)cn4)c3)cc2C(F)(F)F)CC1	Mdm2 MdmX PPI 88 | Mdm2 MdmX conf 55 | Full FLuc ctr 37
O=[N+]([O-])c1ccc2nc(Cl)nc(-c3ccccc3)c2c1	Mdm2 MdmX PPI 96 | Mdm2 MdmX conf 66 | Full FLuc ctr 54
CCN1CCN(Cc2ccc(NC(=O)c3ccc(C)c(NC(=O)c4ccno4)c3)cc2C(F)(F)F)CC1	Mdm2 MdmX PPI 63 | Mdm2 MdmX conf 43 | Full FLuc ctr 57
COc1ccc2nc(N=Nc3ccc(O)c4ccccc34)sc2c1	Mdm2 MdmX PPI 66, Beta cell apopt inconclusive | Mdm2 MdmX conf 78 | Full FLuc ctr inactive
Cc1cc(C(=O)N/N=C/c2ccc(Cl)c([N+](=O)[O-])c2)c(C)n1-c1ccc(F)cc1	Mdm2 MdmX PPI 96 | Mdm2 MdmX conf 83 | Full FLuc ctr 45
CCN(CC)CCN1C(=O)C(=O)/C(=C(/O)c2ccc(S(=O)(=O)N3CCOCC3)cc2)C1c1ccc(Cl)cc1 (centres undefined)	none
O=C(Nc1cccc(Cl)c1)c1ccccc1	none
CCn1cc([N+](=O)[O-])c(C(=O)Nc2nc(-c3ccc(C)c(C)c3)c(C)s2)n1	none
CCc1ccc(Nc2nc(N)nc(CSc3nnnn3-c3ccccc3)n2)cc1	Mdm2 MdmX PPI 59.5 | Mdm2 MdmX conf 62.5 | Full FLuc ctr 47.7
CCN1CCN(Cc2ccc(NC(=O)c3ccc(C)c(NC(=O)C[C@@H]4NC(=O)[C@H](Cc5ccccc5)NC4=O)c3)cc2C(F)(F)F)CC1	none
CCOC(=O)c1c(-c2ccccc2)oc2cc(CN(C)C)c(O)c(CN(C)C)c12	Mdm2 MdmX PPI 54 | Mdm2 MdmX conf 62 | Full FLuc ctr 48
CCC(C)(C)NC(=O)C(c1ccc(OC)cc1)N(C(=O)CCC(=O)Nc1cc(C)on1)c1ccc2c(c1)OCCO2 (centres undefined)	none
Cn1c(Oc2ccc(F)cc2)c(C=O)c2ccccc21	none
O=C(CCCc1ccccc1)NCCS(=O)(=O)N1CCN(c2ccccc2F)CC1	none
COc1ccc(-c2cn[nH]c2-c2ccc(OC)cc2O)cc1	Mdm2 MdmX PPI 70.7 | Mdm2 MdmX conf 61.9 | Full FLuc ctr inactive
Cc1cccc(-n2ncc3c(N4CCC(C)CC4)ncnc32)c1	none
CCC(C)c1c(N)n(S(=O)(=O)c2ccc(C)cc2)oc1=O (centres undefined)	none (no result: Mdm2 MdmX PPI, 697 NFkB inh, Jurkat NFkB inh, Beta cell apopt)
COCc1ccc(C(=O)N2CCCC(Nc3ccc4c(c3)OCCO4)C2)o1 (centres undefined)	none
COc1ccccc1N1CC(C(=O)Nc2nnc(SC)s2)CC1=O (centres undefined)	none
CCOc1ccc(OCCC(=O)N2CCc3cc(OC)c(OC)cc3C2)cc1	none
N#Cc1ccc(NC(=O)Nc2ccc(Cl)cc2)cc1	Mdm2 MdmX PPI 85, Beta cell apopt 105 | Mdm2 MdmX conf 88 | Full FLuc ctr 45
COCCn1c(SCC(=O)NCCCN2CCCC2=O)nc2ccccc2c1=O	none
COC(=O)c1nn(-c2ccccc2)c(Cl)c1/C=N/OCc1ccc(Cl)cc1Cl	Mdm2 MdmX PPI 58 | Mdm2 MdmX conf inactive
Fc1ccc(N2CCN(c3cnc4ccccc4n3)CC2)cc1	none (no result: Beta cell apopt)
